Measured values as given in PubChem BioAssay AID1030 (National Center for Advancing Translational Sciences (NCATS), 2008).
About 16,000 (7.3%) of roughly 220,000 compounds were called active. About 25% were inconclusive and are not listed. What follows is part of a selection rich in actives, with near analogues and random picks from the rest. Unmarked numbers belong to inactive results. Calls come from the whole dose curve; as a rule, active = well fitted inhibition curve with a large enough effect (not every such curve was filed as active); inconclusive = small, poorly fitted or top-dose-only effect, or another doubt; inactive = no such curve, though single readings can be large or run the other way.

Target: Aldehyde dehydrogenase 1A1 (Homo sapiens) (UniProt P00352)
Sequence (P00352 whole entry, looked up): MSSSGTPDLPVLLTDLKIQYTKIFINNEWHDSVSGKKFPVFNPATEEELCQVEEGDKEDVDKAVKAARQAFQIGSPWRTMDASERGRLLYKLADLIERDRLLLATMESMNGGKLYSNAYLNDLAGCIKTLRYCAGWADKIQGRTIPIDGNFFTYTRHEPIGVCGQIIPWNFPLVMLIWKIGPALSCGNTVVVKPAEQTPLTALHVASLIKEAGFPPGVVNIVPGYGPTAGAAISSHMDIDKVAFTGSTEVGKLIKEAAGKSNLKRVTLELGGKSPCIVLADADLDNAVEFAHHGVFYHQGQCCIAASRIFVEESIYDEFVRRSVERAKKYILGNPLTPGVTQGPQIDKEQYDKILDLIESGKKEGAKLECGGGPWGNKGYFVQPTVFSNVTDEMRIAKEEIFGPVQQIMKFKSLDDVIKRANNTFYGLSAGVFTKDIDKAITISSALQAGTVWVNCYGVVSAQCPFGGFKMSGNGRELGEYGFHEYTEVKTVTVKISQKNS
Experiment: qHTS Assay for Inhibitors of Aldehyde Dehydrogenase 1 (ALDH1A1);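 for activity, negative = inhibition: plate controls were no enzyme wells and a reference inhibitor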
Conditions: Purified ALDH1A1, NADH fluorescence, propionaldehyde substrate; series mostly up to 75.3 µM; activity, negative = inhibition: at the top concentration
Potency is the fitted concentration of half-maximal effect.

SMILES | activity, negative = inhibition | Potency
CCOC(=O)Cc1csc(NC(=O)CSc2nnc(-c3cccnc3)n2Cc2ccco2)n1 | -6.11% | 
O=C1CCC[C@@H]2CC(N3CCCCC3)C[C@@H]3CCN1[C@H]23 (some centres undefined) | 3.52% [at 120 µM] | 
OCC1(CCOc2ccccc2)CCN(Cc2cn[nH]c2-c2ccccc2)CC1 | 2.48% | 
NC(=O)CC[C@@H]1NC(=O)[C@H](CO)NC(=O)c2cc([N+](=O)[O-])cc(I)c2NCC[C@@H](C(N)=O)NC1=O |  | 12.6 µM (active)
c1ccc2sc(SCCSc3nc4ccccc4s3)nc2c1 | 3.19% [at 13.5 µM] | 
CC(C)(C)CN1CCNC(=O)C1CC(=O)NC1Cc2ccccc2C1 (centres undefined) | -0.0338% | 
COC(=O)C(=Nc1ccccc1)/C(C(=O)C(=O)N(C)c1ccccc1)=C(\O)c1ccc(Cl)cc1 |  | 25.1 µM (active)
NC(=O)C1CCN(Cc2nc3c(Br)cc(Br)cc3c(=O)[nH]2)CC1 | 4.31% | 
CC(NC(=O)COC(=O)c1cc(=O)[nH]c2ccccc12)c1ccccc1 (centres undefined) | -9.17% | 
Cc1ccc2[nH]c(C)c(CCNC(=O)NC3CCCCC3)c2c1 | 5.15% | 
O=C(NCC1CCCO1)C1CCN(C2CCN(C(=O)C3CCCCC3)CC2)CC1 (centres undefined) | 5.35% | 
FC(F)Oc1ccc(NC(=S)NCc2ccco2)cc1Cl |  | 14.1 µM (active)
COC(=O)C1=C(C(=O)OC)[C@@H]2Nc3ccccc3[C@@]23C[C@@H](C(=O)OC)N(S(=O)(=O)c2ccc([N+](=O)[O-])cc2)C3=N1 | -1.68% [at 13.5 µM] | 
CCCC(O)(CCC)C(=O)NN(C(=O)CCl)c1cccc(C)c1 |  | 39.8 µM (active)
Cc1cccc(CNc2cc(-c3ccccc3Cl)ncn2)c1 | -14.6% | 
O=c1oc2ccccc2cc1-c1csc(Nc2ccc(O)cc2)n1 | -10.9% | 
CN(C)CCn1c(=S)[nH]c2ccc(Cl)cc2c1=O | 7.33% | 
CCc1nnc(NC(=O)CSc2nc3c(c(=O)n2-c2ccccc2OC)SCC3)s1 |  | 22.4 µM (active)
CCn1c2ccccc2c2cc(NC(=O)COC(=O)c3ccccc3Br)ccc21 | 1.6% | 
NS(=O)(=O)c1ccc(NC(=O)COC(=O)CCc2c[nH]c3ccccc23)cc1 | -1.24% | 
O=C(/C=C/c1ccccc1)Oc1coc(CSc2ncccn2)cc1=O | -8.97% | 
Oc1c(CN2CCN(c3ccc(F)cc3)CC2)cc(Cl)c2cccnc12 | 6.3% | 
Cc1ccc(NC(=O)OCCNC(=O)c2ccncc2)cc1 | 9.81% | 

SMILES | activity, negative = inhibition | Potency
Cc1ccn(C(CC(=O)c2ccc(Br)cc2)C(=O)O)n1 (centres undefined) | 0.837% | 
O=C(Cc1cc(=O)[nH][nH]1)N/N=C/c1ccccc1[N+](=O)[O-] | 6.17% | 
COc1cccc(NC(=O)COC(=O)CCOc2ccccc2OC)c1 | 5.12% | 
CC(C(=O)N=Nc1c(O)n(C)c2ccc(Br)cc12)n1cnc2ccccc2c1=O (centres undefined) | -6.13% | 
Cc1nnc(SC(C(=O)Nc2cc(Cl)cc(Cl)c2)c2ccccc2)[nH]c1=O (centres undefined) | 0.635% | 
CCCOC(=O)c1ccc(N2C(=O)c3ccccc3C2=O)cc1 | 1.75% | 
O=C1c2ccccc2C(=O)N1CCCSc1ccccc1 | -6.74% [at 13.5 µM] | 
O=C(Nc1ccc(Cl)cc1)/C(=C1\CCCN1)[N+](=O)[O-] | 7.93% | 
COc1ccc(N2C(=O)/C(=C\c3ccco3)N=C2SCC(N)=O)cc1Cl | -13.6% | 
COCCCNC(NC(=O)c1ccc(OC)cc1)C(Cl)(Cl)Cl (centres undefined) | -4.51% | 
N=C1C(c2nc3ccccc3[nH]2)=C(O)CN1NC(=O)c1c[nH]c2ccccc12 | 8.77% | 
CCN(CC)S(=O)(=O)c1ccc(N2CCCC2)c(NS(=O)(=O)c2cccs2)c1 |  | 0.282 µM (active)
O=C(CSc1nnc(-c2ccncc2)n1-c1ccc(Cl)cc1)Nc1ccc(C(=O)O)cc1 | 6.45% | 
COc1ccc(N(CC(=O)Nc2ccc(C)cc2C)S(=O)(=O)c2ccccc2[N+](=O)[O-])c(OC)c1 | 4.62% | 
Cc1cccc(N2CCC(NCc3c(C(=O)N4CCCCC4)nc4c(C)cccn34)CC2)c1 | -8.03% | 
CCc1ccc(NC(=O)N2CCN(c3ccccc3)CC2)cc1 | 2.14% | 
CC(C)n1c(CN2CCN(Cc3ccccc3)CC2)nc2ccccc21 | -3.01% | 
OC(COc1ccccc1)Cn1cc(Br)cn1 (centres undefined) | 2.81% | 
COC(=O)C1C(=O)NCC1c1ccc(OC)cc1 (centres undefined) | -7.46% | 
S=C(Nc1ccc(Br)cc1Cl)NC1CCN(Cc2ccccc2)CC1 |  | 0.631 µM (active)
N#CCCN1CCN(S(=O)(=O)c2ccc(S(=O)(=O)NC3CC3)cc2)CC1 | 6.11% | 
O=C(CN1CCN(C(=O)c2ccco2)CC1)Nc1ccc(Cl)c(C(F)(F)F)c1 |  | 17.8 µM (active)
OC[C@H]1O[C@@H](n2cnc3c(N[C@H]4CC5CCC4C5)ncnc32)[C@H](O)[C@@H]1O (some centres undefined) | 6.91% | 

SMILES | activity, negative = inhibition | Potency
CCOC(=O)c1oc2c(CN3CCN(CCO)CC3)c(O)c(CC)cc2c(=O)c1-c1nc2ccccc2s1 |  | 28.2 µM (active)
COc1cccc(C2c3[nH]c4ccccc4c3CCN2Cc2cccc(C)n2)c1 (centres undefined) | -3.3% | 
Cc1cc(C)cc(OCC(=O)O/N=C(\N)Cc2ccc([N+](=O)[O-])cc2)c1 |  | 10 µM (active)
COc1ccccc1Oc1ccc(S(=O)(=O)Nc2cccnc2)cc1 | 37.8% | 
Cc1c(CN2CCCC(C(=O)c3cccc(Cl)c3)C2)c(=O)n(-c2ccccc2)n1C (centres undefined) | 11.4% | 
S=C(NNC(=S)NC1CC2C=CC1C2)NC1CC2C=CC1C2 (centres undefined) |  | 12.6 µM (active)
CC(=O)Nc1ccc(CN2CCN(Cc3ccc(F)c(F)c3)C(CCO)C2)cc1 (centres undefined) | -9.5% | 
O=C1CC(c2c(F)cccc2Cl)C(n2cncn2)C(O)=C1C1NCCc2ccccc21 (centres undefined) | 1.49% | 
O=C(NCCc1ccccn1)c1cccnc1Oc1ccc(Cl)cc1 | 9.99% | 
O=C(NC(=S)Nc1ccc(S(=O)(=O)N2CCOCC2)cc1)c1ccccc1[N+](=O)[O-] |  | 7.94 µM (active)
COc1ccc(-c2nnn(Cc3nc(N)nc(N4CCCCC4)n3)n2)cc1 |  | 0.562 µM (active)
O=C(Nc1ccc2cn[nH]c2c1)c1ccc(S(=O)(=O)N2CCOCC2)cc1 | -7.41% | 
CCC(CC)NC(=O)CSc1nnc(-c2c[nH]c3ccccc23)o1 | 8.75% | 
Cc1ccc(NC(=O)C(=O)NCC2CCN(C(=O)c3cccc([N+](=O)[O-])c3)CC2)cc1 | 1.36% | 
CCOC(=O)c1ccc(COC(=O)c2cc(=O)[nH]c3ccccc23)o1 | -5.02% | 
O=C(O)c1ccc(Cl)c(S(=O)(=O)Nc2ccccc2Cl)c1 | 0.312% | 
CCOC(=O)c1cccc(NC(=O)CN(c2ccc(C)cc2)S(=O)(=O)c2c(C)noc2C)c1 |  | 7.94 µM (active)
CCN(CC)P(=O)(/C(Cl)=C\Nc1c(C)n(C)n(-c2ccccc2)c1=O)N(CC)CC |  | 17.8 µM (active)
CC(=O)NC1(c2ccc(F)cc2)CCN(C(=O)c2c(F)cccc2F)CC1 | 3.13% | 
CC(=O)NC(Cc1c[nH]c2ccccc12)C(=O)O (centres undefined) | 9.05% | 
O=C1CC(=O)Nc2cc(S(=O)(=O)N3CCN(c4cccc(C(F)(F)F)c4)CC3)ccc2N1 | -2.99% | 
Cc1cc(O)c(NC(=O)c2ccc(C)c([N+](=O)[O-])c2)cc1C | 13.5% | 
CCOC(=O)c1sc(NC(=O)CSc2nnc(-c3ccco3)o2)c(C(=O)OCC)c1C | -8.17% | 
